The values below come from the supplement of paper PMC10681739.
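For RUNX1 binding intensity (PBM fluorescence) in presence of ETS1, normalised to RUNX1-only experiment in this document: Full-length recombinant human ETS1 or RUNX1 bound to double-stranded 36-bp genomic probes on microarrays, detected by protein-specific primary antibody and Alexa488 secondary, spot fluorescence as median of four replicate spots.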

One assay has as its target T1, ETS1 (UniProt P14921).
T1 sequence: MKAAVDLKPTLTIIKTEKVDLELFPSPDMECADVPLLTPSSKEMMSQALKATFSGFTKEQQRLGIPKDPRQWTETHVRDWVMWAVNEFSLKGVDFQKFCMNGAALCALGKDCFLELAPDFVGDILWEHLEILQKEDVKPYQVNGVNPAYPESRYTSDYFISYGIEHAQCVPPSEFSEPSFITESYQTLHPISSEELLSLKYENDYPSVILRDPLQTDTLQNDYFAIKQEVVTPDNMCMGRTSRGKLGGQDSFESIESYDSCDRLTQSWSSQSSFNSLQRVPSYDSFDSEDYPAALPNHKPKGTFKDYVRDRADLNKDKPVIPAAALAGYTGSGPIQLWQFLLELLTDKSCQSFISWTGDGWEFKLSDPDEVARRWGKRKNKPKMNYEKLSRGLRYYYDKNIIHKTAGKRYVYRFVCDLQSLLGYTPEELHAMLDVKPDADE
The assay can be described thus: ETS1 binding intensity (PBM fluorescence) in presence of RUNX1, normalised to ETS1-only experiment (arbitrary fluorescence units); higher = stronger binding. To be noted: ETS1 concentration 1 nM; RUNX1 concentration 25 nM.
On to GTCCCACGCGACTTCCTGCGGGAAACATGGCGGCAT, for which the ETS1 binding intensity was 1820.
Same read-out and setting: the same measure for CTTGCTTAACGCTTCCTGAGGGGTGGTTTGGGTTTT: 369; for CGAGCAGGAAGTGGCAAGATTTGATAGGCGGTCAGG: 2940.
Still for that read-out and setting: in the case of GCCGATGAGGAAGTGAGGGCCAACCACACTGCTCAG it was 673.
Still for that read-out and setting: in the case of TCATTTCCTCTGGTGTTATTGTGTTGTGGTTTTAAG it was 1560.
Consider GCGAGACGCGGAAGAGGCTTGCGGTTGACCAAAGAA, for which the ETS1 binding intensity was determined as 2010.
With ACACAAACAGGAAGTGTTTGTGGTCCCTGCCTTTAG, the ETS1 binding intensity is 14500.
Take TGGGGCTAGGCTTCCGGGGCTCTGCGGTCCTCGGCC: the ETS1 binding intensity was determined as 623.
The same measure, in the same setting: in the case of CGAGGGAGCCGGAAAGATGGTGGTTACCAGATCTGC it was 992; in that of AACCCGGAAGTGGACACGGAGCTCGGCTGCGGCTCC, 2240; in that of CACCCAGTTTGAACTTCCTGGCGGTTTTGTTTACAC, 853.
On to CTTGTGCCTACATCCTGTAGCTGTGGTTTAGGGACG, for which the ETS1 binding intensity stood at 6810.
Same read-out and setting: the same measure for TGATTAAAAACAGGATGTGGGTGAATAGTCATGCAT: 7580; for CAACTTCCGGGGCCGGTTGCCTGGCAACCGCAGGAG: 3940.
For GCTTGTCTTCCGGTTTCGTCGCCGCCGCAGGCGCAC, the ETS1 binding intensity turned out to be 1880.
Same read-out and setting: in the case of TCTCCTTTCAGGAAGCTGCACCCAAACCACCCTCAG it was 610.
Regarding GGGCAGCAGCAGACCGGAAACCACAGCCGACTAAGA, the ETS1 binding intensity was 29500.
The same measure, in the same setting: the same measure for GAGTCTACAGCGGAAGCCACCACATGCCCCACCCCC: 5330.
Same read-out and setting: the same measure for CCCCTCTCTCCCACTTCCTGTGGTCTCAGTCTTTGT: 4840; for AGAGACAGCGGGCGGAAACCGCAGAAAAAGTTGAAA: 3260.
For the sequence AGGGACTTCCGGTGACCAGAGCACTAGCGCCGCAAA, the ETS1 binding intensity is 1990.
Still for that read-out and setting: the same measure for GGAACAGGAAGCGGCAGAAATAGCAGCCACCGCGGC: 1540; for ACAGAGCAGGAAGCAGCCCTCACCACAGATGAAGCA: 1210; for TTTTGCCCAACAGGATGTGGTTTCTAAAGCAGACGG: 31600.
Still for that read-out and setting: the same measure for TTAGGCTCATGGGAAATGTGGTTTCTAAATCGCGGG: 639; for ACGTGATGGCAGTCTTCCTGCCCACAAGTTCTGGTC: 486.
On the same count and under the same terms, in the case of TCCCTCCTTCCGCTCTGGTTTTGTGGTTGCTTGCTG it was 1620; in that of CTGCGCGGCCGGAAGTCGGCGGTTTCCCAGACGACG, 30000.
On to GAAGCGGAAGTCGCTGAGGGGTGGTGAAGCGGTTGG, for which the ETS1 binding intensity turned out to be 2420.
Same read-out and setting: in the case of GACTTGGGGGAAGTGGCTTGGTTTGCGTGGTTTCTC it was 546; in that of TTGAGGGGAAGGGGAGGAAGTGGTCATTGGAACTTG, 3150; in that of TTATTTCCTCTTTTTTTTTTTTTTTTTGGTTTTGCT, 440.
Consider CCGCGCACCCGGAACTACCTCCCGACCCGCATCCCC, for which the ETS1 binding intensity amounted to 592.
For GAGGCAGGCGGATGTCAGTGTGGTTAGAGCACAGTG, the ETS1 binding intensity amounted to 3310.
Same read-out and setting: in the case of CTGAGCCGGGACCGGAAGCCGCACCGCCCCCCGCGC it was 21700.
GCCAGGGCAGGAAGTTGCTAACCGCCCCAGAGCAGG: the ETS1 binding intensity came to 4850.
On the same count and under the same terms, in the case of ATTACAGGAAGTATGTCCTCCTCTGCCTAACCACTG it was 2210.
With AACAAACAGTAGGCAGGAAGTGGTTAAACCGAAAGG, the ETS1 binding intensity was determined as 28900.
The same measure, in the same setting: the same measure for CCCACCCAGGAAGCCGTCCTAACCACAACAGCCCTC: 2580; for GTGCAGGGCCCGGAAGCTCAGTGTGGTTAAAGACAT: 5260.

The target in the next assay is RUNX1 (UniProt Q01196). Briefly: RUNX1 binding intensity (PBM fluorescence) in presence of ETS1, normalised to RUNX1-only experiment (arbitrary fluorescence units); higher = stronger binding. To be noted: RUNX1 concentration 2 nM; ETS1 concentration 25 nM. On the procedure: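 Cooperative gcPBM on 36-bp genomic probes with neighbouring ETS1 and RUNX1 sites. Recombinant human RUNX1 (2 nM) was incubated alone or with ETS1 (25 nM) and detected with anti-RUNX1 antibody plus Alexa488 secondary. Values are medians over 4 replicate spots; the RUNX1+ETS1 data were normalised to the RUNX1-only data. The probes sit in constant array flanks that are not printed.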
Chain of RUNX1 (Q01196 whole entry): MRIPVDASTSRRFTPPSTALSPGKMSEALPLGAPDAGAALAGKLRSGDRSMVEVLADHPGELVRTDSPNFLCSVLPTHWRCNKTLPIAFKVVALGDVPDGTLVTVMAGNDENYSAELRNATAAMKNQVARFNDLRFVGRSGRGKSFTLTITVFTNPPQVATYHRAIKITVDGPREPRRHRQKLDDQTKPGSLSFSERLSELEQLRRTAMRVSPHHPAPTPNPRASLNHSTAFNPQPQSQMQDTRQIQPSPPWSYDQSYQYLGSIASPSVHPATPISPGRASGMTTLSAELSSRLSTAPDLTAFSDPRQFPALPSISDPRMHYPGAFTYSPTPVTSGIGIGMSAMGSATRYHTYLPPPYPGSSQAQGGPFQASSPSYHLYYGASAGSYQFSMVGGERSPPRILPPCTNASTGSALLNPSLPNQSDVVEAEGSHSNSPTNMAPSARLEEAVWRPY
Turning to GTCCCACGCGACTTCCTGCGGGAAACATGGCGGCAT, the RUNX1 binding intensity is 2170.
Still for that read-out and setting: in the case of CTTGCTTAACGCTTCCTGAGGGGTGGTTTGGGTTTT it was 953; in that of CGAGCAGGAAGTGGCAAGATTTGATAGGCGGTCAGG, 1450.
For the sequence GCCGATGAGGAAGTGAGGGCCAACCACACTGCTCAG, the RUNX1 binding intensity turned out to be 749.
The same measure, in the same setting: the same measure for TCATTTCCTCTGGTGTTATTGTGTTGTGGTTTTAAG: 3040.
Take GCGAGACGCGGAAGAGGCTTGCGGTTGACCAAAGAA: the RUNX1 binding intensity stood at 4310.
On the same count and under the same terms, in the case of ACACAAACAGGAAGTGTTTGTGGTCCCTGCCTTTAG it was 1590.
The same measure, in the same setting: the same measure for TGGGGCTAGGCTTCCGGGGCTCTGCGGTCCTCGGCC: 1180; for CGAGGGAGCCGGAAAGATGGTGGTTACCAGATCTGC: 926.
Same read-out and setting: the same measure for AACCCGGAAGTGGACACGGAGCTCGGCTGCGGCTCC: 1530; for CACCCAGTTTGAACTTCCTGGCGGTTTTGTTTACAC: 1730; for CTTGTGCCTACATCCTGTAGCTGTGGTTTAGGGACG: 2050.
In the case of TGATTAAAAACAGGATGTGGGTGAATAGTCATGCAT, the RUNX1 binding intensity came out at 2490.
Still for that read-out and setting: the same measure for CAACTTCCGGGGCCGGTTGCCTGGCAACCGCAGGAG: 3790; for GCTTGTCTTCCGGTTTCGTCGCCGCCGCAGGCGCAC: 1780; for TCTCCTTTCAGGAAGCTGCACCCAAACCACCCTCAG: 949.
In the case of GGGCAGCAGCAGACCGGAAACCACAGCCGACTAAGA, the RUNX1 binding intensity turned out to be 3330.
Same read-out and setting: in the case of GAGTCTACAGCGGAAGCCACCACATGCCCCACCCCC it was 1200; in that of CCCCTCTCTCCCACTTCCTGTGGTCTCAGTCTTTGT, 4960; in that of AGAGACAGCGGGCGGAAACCGCAGAAAAAGTTGAAA, 14200.
With AGGGACTTCCGGTGACCAGAGCACTAGCGCCGCAAA, the RUNX1 binding intensity was determined as 2070.
On to GGAACAGGAAGCGGCAGAAATAGCAGCCACCGCGGC, for which the RUNX1 binding intensity came out at 1310.
In the case of ACAGAGCAGGAAGCAGCCCTCACCACAGATGAAGCA, the RUNX1 binding intensity came out at 1360.
Turning to TTTTGCCCAACAGGATGTGGTTTCTAAAGCAGACGG, the RUNX1 binding intensity is 18500.
On the same count and under the same terms, in the case of TTAGGCTCATGGGAAATGTGGTTTCTAAATCGCGGG it was 988; in that of ACGTGATGGCAGTCTTCCTGCCCACAAGTTCTGGTC, 1440.
For TCCCTCCTTCCGCTCTGGTTTTGTGGTTGCTTGCTG, the RUNX1 binding intensity is 3330.
Take CTGCGCGGCCGGAAGTCGGCGGTTTCCCAGACGACG: the RUNX1 binding intensity was 2820.
Still for that read-out and setting: in the case of GAAGCGGAAGTCGCTGAGGGGTGGTGAAGCGGTTGG it was 1010.
Still for that read-out and setting: the same measure for GACTTGGGGGAAGTGGCTTGGTTTGCGTGGTTTCTC: 1060; for TTGAGGGGAAGGGGAGGAAGTGGTCATTGGAACTTG: 990.
In the case of TTATTTCCTCTTTTTTTTTTTTTTTTTGGTTTTGCT, the RUNX1 binding intensity is 4230.
Turning to CCGCGCACCCGGAACTACCTCCCGACCCGCATCCCC, the RUNX1 binding intensity came out at 1440.
With GAGGCAGGCGGATGTCAGTGTGGTTAGAGCACAGTG, the RUNX1 binding intensity was 1960.
Still for that read-out and setting: the same measure for CTGAGCCGGGACCGGAAGCCGCACCGCCCCCCGCGC: 1770.
In the case of GCCAGGGCAGGAAGTTGCTAACCGCCCCAGAGCAGG, the RUNX1 binding intensity was 1460.
For the sequence ATTACAGGAAGTATGTCCTCCTCTGCCTAACCACTG, the RUNX1 binding intensity was 1270.
Regarding AACAAACAGTAGGCAGGAAGTGGTTAAACCGAAAGG, the RUNX1 binding intensity is 3590.
Still for that read-out and setting: the same measure for CCCACCCAGGAAGCCGTCCTAACCACAACAGCCCTC: 6790; for GTGCAGGGCCCGGAAGCTCAGTGTGGTTAAAGACAT: 1540.
